Measurements published in the OligoGym collection.

These sequences were tested against PALM2-AKAP2 (assay: pooled miR-30 sensor sort-seq; sequence = guide strand). Conditions: shRNA.
Note: reference of the scale not given here.

TTAGTCAGTGGCTTGTCTGAGT was tested. Which sensor-assay potency score (higher = more potent) did it give?
The sensor-assay potency score (higher = more potent) was 0.113.

How did the sensor-assay potency score (higher = more potent) turn out when TTCTAATGCAGTATTGTTCTTT was run?
The sensor-assay potency score (higher = more potent) was 0.398.

How did the sensor-assay potency score (higher = more potent) turn out when TTGAACAGGAGAAGACACCTGA was run?
The sensor-assay potency score (higher = more potent) was 1.01.

How did the sensor-assay potency score (higher = more potent) turn out when TTGATTTGCTTGTAACATGTTT was run?
Its sensor-assay potency score (higher = more potent) is -0.674.

These sequences were tested against PAQR4 in the same assay as above. Conditions: shRNA.

How did the sensor-assay potency score (higher = more potent) turn out when TATTGAACTGCAGGTGCGGCGG was run?
The sensor-assay potency score (higher = more potent) was -0.944.

Which sensor-assay potency score (higher = more potent) does the source give for TAGAGCACGGAGCCTGCAGGGG here?
Its sensor-assay potency score (higher = more potent) is -1.54.

How did the sensor-assay potency score (higher = more potent) turn out when TTGGTGGCACATAAAGAGGTGA was run?
The sensor-assay potency score (higher = more potent) was -0.895.

Which sensor-assay potency score (higher = more potent) does the source give for AAAGAGGTGATAGAGCACGGAG here?
The sensor-assay potency score (higher = more potent) was -0.892.

With TTGAACTGCAGGTGCGGCGGCG as the sequence, how does the sensor-assay potency score (higher = more potent) read?
Its sensor-assay potency score (higher = more potent) is -1.22.

Which sensor-assay potency score (higher = more potent) does the source give for TAGCAGGGCAGGGAGCCTGGAG here?
Its sensor-assay potency score (higher = more potent) is -1.85.

With TTCGTTGTGCAGGTAGAAGAGG as the sequence, how does the sensor-assay potency score (higher = more potent) read?
The sensor-assay potency score (higher = more potent) was -0.851.

TTATTGAACTGCAGGTGCGGCG was tested. Which sensor-assay potency score (higher = more potent) did it give?
Its sensor-assay potency score (higher = more potent) is -1.14.

For TTTATTGATGTCATCCAGGGTC, which sensor-assay potency score (higher = more potent) is on record?
The sensor-assay potency score (higher = more potent) was 0.153.

TAGAAGAGGCTGCGCAGGCAGC was tested. Which sensor-assay potency score (higher = more potent) did it give?
The sensor-assay potency score (higher = more potent) was -1.34.

TCGTTGTGCAGGTAGAAGAGGC was tested. Which sensor-assay potency score (higher = more potent) did it give?
The sensor-assay potency score (higher = more potent) was -0.773.

With GAACTTATTGAACTGCAGGTGC as the sequence, how does the sensor-assay potency score (higher = more potent) read?
Its sensor-assay potency score (higher = more potent) is -1.19.

The sequences below were run against PAQR6 in the same assay as above. Conditions: shRNA.

For TCGTTGGTCATCTGGAAGGAGC, which sensor-assay potency score (higher = more potent) is on record?
Its sensor-assay potency score (higher = more potent) is -1.68.

How did the sensor-assay potency score (higher = more potent) turn out when TGTAATCAAAGCGTCCTGGTGC was run?
Its sensor-assay potency score (higher = more potent) is 0.2.

With TGTGAAAGCAGCAATAATGAGT as the sequence, how does the sensor-assay potency score (higher = more potent) read?
The sensor-assay potency score (higher = more potent) was -0.688.

Which sensor-assay potency score (higher = more potent) does the source give for TGAGGACACAGTCCAAAGCCGA here?
The sensor-assay potency score (higher = more potent) was -1.67.

Which sensor-assay potency score (higher = more potent) does the source give for TAGGTTCCCAGCTGCAGCCAAG here?
The sensor-assay potency score (higher = more potent) was -1.67.

With TTGTCGAACAGGAATGGATAGG as the sequence, how does the sensor-assay potency score (higher = more potent) read?
Its sensor-assay potency score (higher = more potent) is -0.865.

With TCTATAGGCAAATAGCTGCTGG as the sequence, how does the sensor-assay potency score (higher = more potent) read?
Its sensor-assay potency score (higher = more potent) is -0.274.

With TAGGCGAAGGCTCCTGTGCGGA as the sequence, how does the sensor-assay potency score (higher = more potent) read?
The sensor-assay potency score (higher = more potent) was -1.44.

AAAGAGTGGGAGGTTGTCGAAC was tested. Which sensor-assay potency score (higher = more potent) did it give?
The sensor-assay potency score (higher = more potent) was -1.08.

With TTGGTCATCTGGAAGGAGCTGA as the sequence, how does the sensor-assay potency score (higher = more potent) read?
The sensor-assay potency score (higher = more potent) was 0.592.

Which sensor-assay potency score (higher = more potent) does the source give for TAATGAGTAGGTTCCCAGCTGC here?
The sensor-assay potency score (higher = more potent) was -0.176.

What follows are sequences tested against PARN in the same assay as above. Conditions: shRNA.

ATACATAGGACAGAGCTCCTGC was tested. Which sensor-assay potency score (higher = more potent) did it give?
The sensor-assay potency score (higher = more potent) was 0.763.

Which sensor-assay potency score (higher = more potent) does the source give for TTCATGACAGCCTACAACCGTG here?
Its sensor-assay potency score (higher = more potent) is -0.783.

TAGAAGTTAAATGACTTCGTTA was tested. Which sensor-assay potency score (higher = more potent) did it give?
The sensor-assay potency score (higher = more potent) was -0.166.

How did the sensor-assay potency score (higher = more potent) turn out when TTCTTCTTCATCTACTTTGCTG was run?
Its sensor-assay potency score (higher = more potent) is -0.0536.

With TTTAGTATCCAAGAGTCTGGGG as the sequence, how does the sensor-assay potency score (higher = more potent) read?
Its sensor-assay potency score (higher = more potent) is -0.201.

With TTGACATCTGGTGAGGATCTAT as the sequence, how does the sensor-assay potency score (higher = more potent) read?
The sensor-assay potency score (higher = more potent) was -0.282.

TTTCTCTTTCCTACTGTGCTGG was tested. Which sensor-assay potency score (higher = more potent) did it give?
The sensor-assay potency score (higher = more potent) was 0.101.

How did the sensor-assay potency score (higher = more potent) turn out when TAAGCTTCTGATACCTCTCTTC was run?
The sensor-assay potency score (higher = more potent) was 0.34.

How did the sensor-assay potency score (higher = more potent) turn out when TAGCTTTCTGCATATTTGCTGG was run?
Its sensor-assay potency score (higher = more potent) is -0.898.

For TTTATTAAAATCAAATCCCTGG, which sensor-assay potency score (higher = more potent) is on record?
Its sensor-assay potency score (higher = more potent) is 0.307.

With TAGGCTGCAAGTCTGGTCCTTC as the sequence, how does the sensor-assay potency score (higher = more potent) read?
Its sensor-assay potency score (higher = more potent) is 0.109.

Which sensor-assay potency score (higher = more potent) does the source give for TAAACTTCTTTTGATCCTCAGG here?
Its sensor-assay potency score (higher = more potent) is -0.665.
